The campaign covered roughly 320,000 compounds. About 2,800 (0.88%) were called active. The sample holds actives, similar compounds and a random draw of the others, so the mix is not that of the screen.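 The calls were made as follows: active = inhibition above the mean inhibition of all tested compounds plus 3 SD, computed separately for each screening campaign (cut at about 15% in these data); inactive = the rest.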
Molecular target: Serine/threonine-protein phosphatase PP1-alpha catalytic subunit (Homo sapiens) (UniProt P62136)
Test: PP1-alpha phosphatase inhibitors, primary screen, counter-screen for PP5 inhibitor project, biochemical, fluorescence, OMFP substrate, single point (AID 2235)
Details: purified PP1alpha, at 6.7 µM, hits give high values

Serine/threonine-protein phosphatase PP1-alpha catalytic subunit (Homo sapiens), sequence (P62136 whole entry, looked up): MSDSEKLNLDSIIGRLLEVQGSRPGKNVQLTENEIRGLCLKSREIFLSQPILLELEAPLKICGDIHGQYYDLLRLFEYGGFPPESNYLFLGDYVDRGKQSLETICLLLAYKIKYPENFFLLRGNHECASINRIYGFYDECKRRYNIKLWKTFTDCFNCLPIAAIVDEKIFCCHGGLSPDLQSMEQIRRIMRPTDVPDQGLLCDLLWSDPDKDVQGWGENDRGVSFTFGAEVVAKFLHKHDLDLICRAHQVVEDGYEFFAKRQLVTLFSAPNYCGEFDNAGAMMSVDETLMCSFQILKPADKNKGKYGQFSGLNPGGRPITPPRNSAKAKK

SMILES	inhibition
CCOC(=O)c1ccc[n+](CC(=O)Nc2ccccc2OC(F)F)c1	-3.16% (inactive)
CCC(=O)OCCNc1nc(-c2ccccc2)nc2ccccc12	0.15% (inactive)
CC(C)Cn1c(N)c(C(=O)COC(=O)CN2C(=O)C3CC=CCC3C2=O)c(=O)n(C)c1=O (stereo not given)	-0.85% (inactive)
COC(=O)/C(C#N)=C/c1occc1C	-1.37% (inactive)
CCOc1ccc(S(=O)(=O)NCc2ccc3c(c2)OCO3)cc1C	1.37% (inactive)
O=C(N=C1SC2CS(=O)(=O)CC2N1c1cc(Cl)ccc1Cl)C1CC1 (stereo not given)	18.9% (active)
OCCN(Cc1ccccc1)Cc1ccc(Cl)cc1	5.28% (inactive)
Cc1ccc(-c2nc3ccccc3[nH]2)cc1N	-2.81% (inactive)
O=C(O)c1cccc(N=NN2CCCCCC2)c1	2.62% (inactive)
Cc1ccc(C)c2[nH]c(=O)c(CN(Cc3cccnc3)C(=S)NCc3ccco3)cc12	1.73% (inactive)
CCOc1ccc(-n2c(SCC(=O)Nc3ccc(OC)cc3)nc3sc4c(c3c2=O)CCN(C)C4)cc1	11.8% (inactive)
NC(=O)c1ccsc1NC(=O)COC(=O)Cc1n[nH]c(=O)c2ccccc12	-0.46% (inactive)
COC(=O)Cn1cc(/C=C/[N+](=O)[O-])c2ccccc21	-3.58% (inactive)
C=CCn1c(SCc2csc(C)n2)nc2scc(-c3ccc(C)o3)c2c1=O	-0.82% (inactive)
Cc1ccccc1/[N+]([O-])=C/c1ccncc1	-3.82% (inactive)
Cc1ccc(N2C(=O)C3N=NN(CC(=O)N4N=C(c5cccc6ccccc56)CC4c4ccccc4)C3C2=O)cc1 (stereo not given)	29.8% (active)
Cc1c(NC(=O)CN2C(=O)C(=O)N(Cc3ccccc3)C2=O)c(=O)n(-c2ccccc2)n1C	-2.42% (inactive)
COc1ccc(N2CCN(S(=O)(=O)c3ccc4c(c3)NC(=O)C(C)C(=O)N4)CC2)cc1 (stereo not given)	-1.74% (inactive)
CCCCCCCCCCOC(=O)Cn1c(COc2cccc(OC)c2)[n+](C)c2ccccc21	33% (active)
O=C(NNC(=O)c1cc2c(s1)CCCC2)c1ccccc1	-3.37% (inactive)
CCO/N=C(/C)c1c(O)cc(-c2ccccc2)n(-c2ccccc2)c1=O	-2.6% (inactive)
COc1ccc(C2C(C(C)=O)=C(O)C(=O)N2Cc2cccnc2)cc1 (stereo not given)	-4.55% (inactive)
C=CCn1c(=S)[nH]c2scc(-c3ccco3)c2c1=O	18.8% (active)
CC(C)=CC(=O)Nc1nnc(-c2ccc(F)cc2)s1	-5.78% (inactive)
COc1ccc(-c2nn(-c3ccccc3)cc2/C=C2/SC(=S)N(CCCC(=O)O)C2=O)c(C)c1	23.3% (active)

Source: PubChem BioAssay AID2235 (The Scripps Research Institute Molecular Screening Center, 2010)
